# Records with an inconclusive call do not appear. Where a call stands in place of a potency, no number is given. Active and inactive are the calls of the source. The call rests on the fitted dose curve; in most records, active means well fitted activation curve with a large enough effect; inconclusive means small, poorly fitted or top-dose-only effect; inactive means flat fitted curve, though single readings scatter.
# Assay: FLuc inhibitory activity for the follow-up compounds in a cell-based translational read-through assay
# Settings: GripTite 293 FLucUGA read-through, luminescence, 48 h; series mostly up to 38.3 µM
# From the text: NCGC Assay Overview: Firefly (Photinus pyralis) luciferase is one of the most commonly used transcriptional reporters. It is considered one of the more dynamically responsive reporters - that is, responsive to changes in reporter transcription - as it requires no post-translational modifications and is enzymatically active directly after protein synthesis (Wood, 1998). With no endogenous expression in mammalian cells and without the requirement of external excitation, it offers very little background signal, thus generally providing excellent signal to background for most assays. Previous profiling work to determine the prevalence of compounds that affect FLuc enzymatic activity (PubChem AID 411) identified that ~3% of the MLSMR library (then at ~72K) inhibited FLuc (Auld et al., 2008). […] Of the compounds identified in this profile that inhibited FLuc, 151 compounds were selected for further analysis, in an effort to better understand their mode of inhibiting FLuc. The assay described here was to determine the activity of the compounds in a cell-based firefly luciferase reporter gene assay originally designed to identify compounds that enchanced translational read-through of a FLuc cDNA that contained a premature stop codon (Auld et al., 2009; Auld et al., 2010). Compounds that enhance translational read-through or compounds that stabilize FLuc intracellularly are identified as active compounds in the assay.
# NCGC Assay Protocol Summary: Reagents: Transient transfection of FlucUGA construct: TransFast Transfection Reagent (Promega #E2431); FLucUGA construct (refer to Auld et al., 2009) #GripTite 293 MSR Cell Line (Invitrogen #R795-07) #Complete growth media: DMEM (Invitrogen #11965), 10% HIFBS, 0.1mM MEM NEAA, 5mL/L pen-strep (of 5000U/mL stock), 600ug/mL Geneticin #Assay media: DMEM without phenol red (Invitrogen #21063), 5% charcoal-stripped HIFBS (Hyclone #SH30071.03), 0.1mM MEM NEAA In-house detection reagent: 300mM Tris-HCl, 300mM Trizma base, 300mM MgCl, 1% Triton-X100, 5mM DTT, 500uM Coenzyme A trilithium salt (Sigma #C3019),450uM ATP (Sigma #A7699), 1mM D-luciferin sodium salt monohydrate (Biosynth #L8240) Control compounds used were two known firefly luciferase inhibitors (3-(5-(3-chlorophenyl)-1,2,4-oxadiazol-3-yl)benzoic acid and 5-(2-fluorophenyl)-3-phenyl-1,2,4-oxadiazole), and DMSO. Assay Summary: Transient transfection of FlucUGA construct: Day 1: GripTite cells were plated in T175 flasks at a density of 1.75 x 10^7 cells/T175 flask in complete growth media without Geneticin and allowed to grow ON in a 37 degrees Celsius incubator. Day 2: Cells in T175 flask were transfected - with 10ug of DNA and 30uL Transfast in 12mL complete growth media without serum and without Geneticin for 4 hours at 37 degrees Celsius. After incubation, cells were trypsinized, spun down, and resuspended to a concentration of 3.3 x 10^5 cells/mL in assay media. 6uL of cells in assay buffer were dispensed at 2000cells/well (3.3 x 10^5 cells/mL) into Greiner solid-white TC-treated 1536-well plates using a Multidrop Combi (Thermo Fisher Scientific). Plates were incubated for one hour at 37 degree Celsius, 95% humidity, 5% CO2. These assay plates were then treated with 23nL of compound or DMSO using a Kalypsys pin tool, which allows for delivery of a 12-point titration of each compound to the assay plate, with a final compound concentration ranging from approximately ~38uM to 0.2nM. Assay plates were then incubated for 48 hours. After incubation, plates were washed three times with DPBS (7uL/well). After the third wash, 6uL of DPBS was added to each well. 3uL of 3X luciferase detection reagent was then added to each well using a flying reagent dispenser (FRD). After a 15 minute incubation to allow for cell lysis, luciferase activity was measured using a ViewLux CCD imager (PerkinElmer), with an average exposure time of 2-12 seconds.
row,SMILES,Potency
1,COc1ccc(Br)cc1C(=O)Nc1ccc(C(=O)O)cc1,inactive
2,COc1ccc2nc(NC(=O)c3ccccc3C(=O)O)sc2c1,inactive
3,COc1cccc(OC)c1C(=O)Nc1cccc(C(=O)Nc2cccc(C(=O)O)c2)c1,inactive
4,CCOc1ccc2nc(NC(=O)c3ccoc3C)sc2c1,1790 nM (active)
5,CCCC(=O)Nc1nc2ccc(OCC)cc2s1,12600 nM (active)
6,O=C(COC(=O)c1ccccc1[N+](=O)[O-])c1ccc2c(c1)OCO2,inactive
7,CC(C)Oc1ccc(C(=O)Nc2ccc(-c3nc4ccccc4s3)cc2)cc1,inactive
8,O=C(O)c1ccc(NC(=O)c2cccc(NC(=O)c3cccs3)c2)cc1,inactive
9,O=C(Nc1ccccc1C(=O)O)c1cc(S(=O)(=O)Nc2cccc(F)c2)ccc1Cl,inactive
10,Nc1ccc(-c2nc3ccc(N)cc3s2)cc1,15900 nM (active)
11,O=C(Nc1ccccc1C(=O)O)c1ccccc1,inactive
12,CC(C)C(=O)Nc1cccc(C(=O)Nc2ccccc2C(=O)O)c1,inactive
13,COc1ccc2nc(NC(=O)c3ccc(S(=O)(=O)N4CCCC(C)C4)cc3)sc2c1 (stereo not given),inactive
14,O=C(Nc1ccccc1C(=O)O)c1cc(S(=O)(=O)NCc2ccccc2)ccc1Cl,inactive
15,O=C(Nc1ccccc1C(=O)O)c1ccc(NC(=O)C2CCCCC2)cc1,inactive
16,CCOc1c(Cl)cc(C(=O)Nc2ccccc2C(=O)O)cc1Cl,inactive
17,O=C(O)c1cccc(NC(=O)c2cccc(S(=O)(=O)Nc3cccc(F)c3)c2)c1,inactive
18,CN(C)S(=O)(=O)c1ccc(C(=O)Nc2ccccc2C(=O)O)cc1,inactive
19,COc1cc(C(=O)Nc2cc(C)c(O)c(-c3nc4ccccc4s3)c2)cc(OC)c1OC,inactive
20,COc1ccc(NS(=O)(=O)c2cccc(C(=O)Nc3ccccc3C(=O)O)c2)cc1,inactive

row,SMILES,Potency
1,Cc1ccc(C(=O)Nc2ccc(C(=O)O)cc2)cc1S(=O)(=O)NCc1ccccc1,inactive
2,O=C(Nc1ccccc1C(=O)O)c1cccc(C(=O)Nc2ccccc2C(=O)O)c1,inactive
3,Nc1ccc2nc(-c3ccccc3)sc2c1,4000 nM (active)
4,CN=c1scc(-c2ccccc2F)n1/N=C/c1ccc[nH]1,50.4 nM (active)
5,COc1ccc2nc(NC(=O)c3cnccn3)sc2c1,565 nM (active)
6,COc1ccccc1C(=O)Nc1ccc(C(=O)O)cc1,inactive
7,COc1ccc2nc(NC(=O)c3cccc(S(=O)(=O)N4CCOCC4)c3)sc2c1,inactive
8,O=C(Nc1ccccc1C(=O)O)c1cc(S(=O)(=O)Nc2ccccc2)ccc1Cl,inactive
9,O=C(O)c1ccc(NC(=O)c2ccccc2NC(=O)c2cccc(Br)c2)cc1,inactive
10,CC(C)(C)NC(=O)c1ccccc1-c1nc2ccccc2s1,inactive
11,O=C(O)c1cccc(NC(=O)c2ccccc2NC(=O)c2ccco2)c1,inactive
12,Cc1ccc(NS(=O)(=O)c2ccc(Cl)c(C(=O)Nc3cccc(C(=O)O)c3)c2)cc1,inactive
13,CC(=O)Oc1ccc(C(=O)Nc2ccccc2C(=O)Nc2ccc(C(=O)O)cc2)cc1,inactive
14,O=C(Nc1ccccc1C(=O)O)c1cccc(NC(=O)c2ccccc2Cl)c1,inactive
15,CC(C)(C)C(=O)Nc1ccc(-c2nc3ccccc3s2)cc1,31.8 nM (active)
16,COc1cc(OC)cc(C(=O)Nc2ccccc2-c2nc3ccccc3s2)c1,inactive
17,CC(=O)Nc1cccc(C(=O)Nc2ccccc2C(=O)O)c1,inactive
18,O=C(O)c1ccc(NC(=O)c2cccc(C(=O)Nc3ccc(C(=O)O)cc3)c2)cc1,inactive
19,O=C(O)c1ccc(NC(=O)c2cc(S(=O)(=O)N3CCCCC3)c(Cl)cc2Cl)cc1,inactive
20,O=C(Nc1ccccc1C(=O)O)c1cccc(S(=O)(=O)Nc2ccc(Br)cc2)c1,inactive

# Reference: PubChem BioAssay AID602476 (National Center for Advancing Translational Sciences (NCATS), 2012)
